Assay results: PubChem BioAssay (NCATS)
“And” between values parts separate entries of the source, which are not always exact repeats. Equal values may be shown once. Inconclusive results are not listed. Some structures have more than one record in an assay (separate samples or runs), and their calls can disagree. The source made the active and inactive calls. Calls follow the shape of the dose curve; as a rule, active = well fitted inhibition curve with a large enough effect; inconclusive = small, poorly fitted or top-dose-only effect; inactive = no such curve, though single readings can be large or run the other way.

Assay: Primary qHTS for inhibitors of nuclear receptor binding SET domain protein 2 (NSD2) in an RCH-ACV wild type WT cells (2C) (AID 1645877); also: nearly all actives have a fitted effect of over 70% in size
Conditions: RCH-ACV (leukaemia line) NSD2 WT (2C) viability, CellTiter-Glo, 72 h; series mostly up to 44.9 µM
Potency is read from the fitted curve at half-maximal effect.

| SMILES | Potency |
| --- | --- |
| CCCCCNC(=O)N1CCC(CN(Cc2ccc(Cl)cc2)Cc2ccc([N+](=O)[O-])s2)C1 (centres undefined) | inactive |
| O=C(CCCCCCC(=O)Nc1ccccc1)NO | 106 nM (active) and 649 nM (active) and 833 nM (active) |
| O=C(CCN1CCN(C(=O)OCc2cc(Cl)cc(Cl)c2)CC1)c1ccc2[nH]c(=O)oc2c1 | 14.5 µM (active) and 18.6 µM (active) |
| CCc1ccc(OCc2ccccc2C(=O)Nc2ccc3nc(C)cc(N)c3c2)cc1 | 2.95 µM (active) |
| COc1cc(N2CCC(N3CCN(C)CC3)CC2)ccc1Nc1ncnc(Nc2ccccc2S(=O)(=O)C(C)C)n1 | 18.4 µM (active) and 10.5 µM (active) |
| COc1cc2ncnc(-n3nc(-c4ccccn4)nc3N)c2cc1OC | 2.52 µM (active) |
| COc1cc2c(cc1OC)CN(CCc1ccc(NC(=O)c3cc(OC)c(OC)cc3NC(=O)c3cnc4ccccc4c3)cc1)CC2 | inactive |
| CC(C)(C)NC(=O)Nc1cccc(Nc2ncc(F)c(NC(C)(C)CO)n2)c1 | 2.63 µM (active) |
| CCOC(=O)C1=C(N)Oc2ccc(Br)cc2C1C(C#N)C(=O)OCC (centres undefined) | inactive |
| CC1(C)Cc2c(sc(NC(=S)NC(=O)c3ccccc3)c2C(=O)O)CO1 | inactive |
| COc1cccc2c1CCCC2CCCN1CCN(C2CCCCC2)CC1 (centres undefined) | 20.9 µM (active) |
| CCOc1ccc(Nc2nc(-c3c(C)nc4ccccn34)cs2)cc1 | 183 nM (active) and inactive |
| CCCCCCCCCCCC1=C(O)C(=O)C=C(O)C1=O | inactive |
| CC(C)(C)Cn1c(N)nc2ccc(-c3[nH]c(C(C)(C)C)nc3-c3ccc(F)cc3)nc21 | 2.58 µM (active) and 16.6 µM (active) |
